Assay [1] concerns Wnt5a (protein binding on small-molecule microarray). The assay is described as follows: small molecules binding Wnt5a protein – biophysical, small-molecule microarray, 635/667 nm fluorescence, primary screen (AID 1142).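 Further: fluorescence read at 667 nm with signal to noise per printed feature.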 Particulars: 635 nm fluorescence, higher = more signal.
Assay [2] is described as follows: ATP-based viability of Huh7 replicon cells – cell-based, CellTiter-Glo luminescence, basal, 48 h, cytotoxicity control for HCV replication inhibitor project, primary screen (AID 1143).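 Further: Huh7 hepatoma cells carrying a hepatitis C replication reporter with no stimulus; test concentration not given here.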 The settings on record: higher = more signal, called active from +8 up or from −8 down. Background: A replicon is a self-replicating genome or part of one, used to study replication in cells.

Assay [3] in a line: Pseudomonas biofilm growth suppression – PAO1 strain, BacTiter-Glo luminescence, LB-PBS, primary screen (AID 1144). Particulars: P. aeruginosa PAO1 biofilm, 12 h, higher = more signal.
Assay [4] is described as follows: basal CRE-LacZ reporter activity in PC12 – cell-based, unstimulated, primary screen (AID 1145). The settings on record: no forskolin, luminescence, 4.5 h, higher = more signal, called active from +8 up or from −8 down.
Assay [5] is described as follows: forskolin-driven CRE-LacZ activity in PC12 – cell-based, CRE-LacZ reporter, forskolin-stimulated, primary screen (AID 1146).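 Further: PC12 cells with 6xCRE LacZ reporter stimulated by forskolin 10 µM; beta-galactosidase reporter signal reflecting CREB driven transcription.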 The settings on record: luminescence, 4.5 h, higher = more signal, called active from +8 up or from −8 down.
For assay [6], the target named is Streptavidin (Streptomyces avidinii) (UniProt P22629). The assay is described as follows: compounds binding control protein streptavidin – biophysical, small-molecule microarray, 635/667 nm fluorescence, artefact control for SMM compound annotation, primary screen (AID 1147).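 Further: signal reflects streptavidin binding to arrayed compounds as a control protein.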 Particulars: higher = more signal.
Streptavidin (Streptomyces avidinii), sequence (P22629 whole entry, looked up): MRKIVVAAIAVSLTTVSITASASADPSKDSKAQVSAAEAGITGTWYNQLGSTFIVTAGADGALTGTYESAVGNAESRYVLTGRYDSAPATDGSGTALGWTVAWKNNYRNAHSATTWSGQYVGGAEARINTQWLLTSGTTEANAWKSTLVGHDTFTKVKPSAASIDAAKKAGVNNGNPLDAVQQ
A short description of assay [7]: probe aInhba binding on compound microarray – biochemical, small-molecule microarray, 635/667 nm fluorescence, primary screen (AID 1148).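 Further: score merges 667nm spot fluorescence with signal-to-noise for antibody binding to printed compounds.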 The settings on record: higher = more signal.
Assay [8] deals with Torsin-1A (Homo sapiens) (UniProt O14656). Kind of assay: TOR1A wild-type binding on microarray – cell lysate, small-molecule microarray, lysate, 635/667 nm, primary screen (AID 1149). Particulars: COS7 hTOR1A-WT lysate, 635 nm fluorescence, higher = more signal.
Torsin-1A (Homo sapiens), sequence (O14656 whole entry, looked up): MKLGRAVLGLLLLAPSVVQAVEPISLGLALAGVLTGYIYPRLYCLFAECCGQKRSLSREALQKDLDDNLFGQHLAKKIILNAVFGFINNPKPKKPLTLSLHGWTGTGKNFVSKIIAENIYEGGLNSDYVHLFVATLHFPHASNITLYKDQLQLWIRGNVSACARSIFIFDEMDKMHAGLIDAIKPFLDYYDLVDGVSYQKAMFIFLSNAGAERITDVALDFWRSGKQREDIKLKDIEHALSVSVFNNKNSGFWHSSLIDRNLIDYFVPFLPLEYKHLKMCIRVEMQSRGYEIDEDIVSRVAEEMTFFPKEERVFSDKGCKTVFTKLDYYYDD
Assay [9] has the same target. Kind of assay: torsin A mutant lysate binding on microarrays – cell lysate, small-molecule microarray, COS7 lysate, 635/667 nm fluorescence, primary screen (AID 1150).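 Further: score pools 667 nm emission and signal to noise measuring lysate protein binding.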 Particulars: COS7 hTOR1A mutant lysate, 635 nm fluorescence, higher = more signal.
The test system of assay [10] is Sonic hedgehog protein (Shh). The assay is described as follows: Sonic hedgehog microarray binding compounds – biochemical, small-molecule microarray, 635/667 nm fluorescence, primary screen (AID 1151).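 Further: Shh protein binding to compounds spotted on small-molecule microarray slides; score combines spot fluorescence intensity with signal-to-noise across triplicate slides.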 Particulars: 635 nm fluorescence, higher = more signal.

The source made the active and inactive calls. Unless noted, how the calls were made is not given here.

As for `C=CC[C@]1(C(=O)N2CCOCC2)N=C(c2ccc(OCCCO)cc2)O[C@H]1c1ccccc1`, the composite z-score in assay [1] was 0.514; in assay [6] it was 0.954; in [7] it was 0.0561; in the assay with Torsin-1A (Homo sapiens) [8] it was -0.267; with Torsin-1A (Homo sapiens) [9], 0.96; in assay [10], -0.509. Moreover, the z-score in assay [2] is -2.02 (inactive); in assay [3], -0.248 (inactive); in assay [4] it was 1.34 (inactive); in assay [5], -0.302 (inactive).

Regarding `Cc1cc(C)cc(N2C(=O)CS(=O)(=O)C2c2cccc([N+](=O)[O-])c2)c1` (stereo not given), the composite z-score in assay [1] amounted to 0.223; in assay [6] it was 1.26; in assay [7], 0.952; in the assay with Torsin-1A (Homo sapiens) [8], 0.513; with Torsin-1A (Homo sapiens) [9], 0.897; in assay [10] it was 0.659. Moreover, the z-score was -2.18 (inactive) in [2], -0.527 (inactive) in assay [3], -0.0243 (inactive) in assay [4] and -0.494 (inactive) in [5].

On to `C=CC[C@@]1(C(=O)N2CCOCC2)N=C(c2ccc(OCCCO)cc2)O[C@@H]1c1ccccc1N=[N+]=[N-]`, for which the composite z-score worked out at 0.331 in assay [1]; 1.73 in [6]; 0.2 in [7]; 0.41 with Torsin-1A (Homo sapiens) [8]; 0.386 with Torsin-1A (Homo sapiens) [9]; 0.0055 in [10]. Also, the z-score was -4.09 (inactive) in [2], -0.726 (inactive) in assay [3], -0.333 (inactive) in assay [4] and -1.34 (inactive) in assay [5].

`O=C1[C@]2(CO)C=C(Br)[C@@H](C[C@@H]2c2ccccc2)[C@@]12CO2`: the composite z-score in [1] was -0.165; in assay [6], 1.26; in assay [7] it was -0.237; with Torsin-1A (Homo sapiens) [8], -0.619; in the assay with Torsin-1A (Homo sapiens) [9] it was 0.0294; in assay [10], 0.344. Also, the z-score in assay [2] is -0.296 (inactive); in [3] it was -0.547 (inactive); in assay [4], 1.12 (inactive); in assay [5], 3.94 (inactive).

On to `C=CCC(OC(C)=O)[C@@H]1[C@@H](N(Cc2cccc3ccccc23)C(=O)c2ccc(C)cc2)c2cc(OCCCO)ccc2N1C(=O)Cc1ccc(OC)cc1` (stereo not given in full), for which the composite z-score was -0.0466 in assay [1]; 0.547 in assay [6]; -0.189 in assay [7]; 0.291 with Torsin-1A (Homo sapiens) [8]; 0.553 with Torsin-1A (Homo sapiens) [9]; 0.562 in assay [10]. Also, the z-score in assay [2] is -0.798 (inactive); in assay [3], -0.738 (inactive); in assay [4], -0.402 (inactive); in assay [5], -0.281 (inactive).

As for `CC1=C2[C@@H](CCc3ccccc3)OB(O)C[C@@H]2n2c(=O)n(-c3ccccc3)c(=O)n2C1`, the composite z-score in assay [1] is 0.207; in assay [6], 0.156; in assay [7], -0.0405; in the assay with Torsin-1A (Homo sapiens) [8] it was 0.0316; with Torsin-1A (Homo sapiens) [9], 0.111; in assay [10], 0.724. The z-score in [2] is -0.382 (inactive); in [3], 0.909 (inactive); in [4], 0.402 (inactive); in [5] it was -0.826 (inactive).

Regarding `COC(=O)C(CC#Cc1ccc2c(c1)[C@]1(C(=O)N2)[C@H](c2ccc(OCCO)cc2)N2[C@H](c3ccccc3)[C@H](c3ccccc3)OC(=O)[C@H]2[C@@H]1C(=O)NC[C@H](O)c1ccccc1)C(=O)OC`, the composite z-score was determined as 0.593 in assay [1]; 0.472 in assay [6]; 0.0442 in [7]; 0.413 with Torsin-1A (Homo sapiens) [8]; 0.532 with Torsin-1A (Homo sapiens) [9]; 1.4 in assay [10]. For the same compound, the z-score was -1.17 (inactive) in [2], -0.923 (inactive) in assay [3], 0.0384 (inactive) in assay [4] and -0.926 (inactive) in assay [5].

Take `CN(C)CCCCNC(=O)[C@H]1C[C@H]2C(=O)N[C@@H](Cc3ccccc3)C(=O)N2[C@H]1c1ccc(O)cc1`: the composite z-score in assay [1] was 0.335; in assay [6], 1.34; in assay [7], -0.128; with Torsin-1A (Homo sapiens) [8] it was 1.87; in the assay with Torsin-1A (Homo sapiens) [9], 0.734; in assay [10], 2.09. The z-score in [2] is -2.14 (inactive); in assay [3], -1.49 (inactive); in [4] it was -1.9 (inactive); in assay [5], -0.32 (inactive).

Regarding `C=C(COC)C(=O)CC[C@H](OC(C)=O)c1cccc(OCCO)c1`, the composite z-score is 0.145 in assay [1]; -1.1 in [6]; -0.142 in assay [7]; 0.315 with Torsin-1A (Homo sapiens) [8]; 0.142 in the assay with Torsin-1A (Homo sapiens) [9]; 0.9 in assay [10]. Besides, the z-score in assay [2] was -3.15 (inactive); in assay [3], 0.198 (inactive); in [4], 0.942 (inactive); in [5], 0.203 (inactive).

With `O=C1C[C@]2(c3ccc([N+](=O)[O-])cc3)C(=O)N(CC(F)(F)F)c3cc(CO)ccc3[C@H]2N1CC12CC3CC(CC(C3)C1)C2`, the composite z-score was -0.171 in assay [1]; -0.143 in assay [6]; 0.0091 in [7]; -0.662 with Torsin-1A (Homo sapiens) [8]; -0.156 with Torsin-1A (Homo sapiens) [9]; 0.277 in [10]. For the same compound, the z-score in [2] was -1.89 (inactive); in [3], -0.892 (inactive); in [4], -0.698 (inactive); in assay [5] it was 0.0632 (inactive).

As to `CC(C)c1ccc(NN2C(C(O)c3ccc(N(C)C)cc3)C=CC3C(=O)N(c4ccccc4)C(=O)C32)cc1` (stereo not given), the composite z-score was 0.125 in [1]; 1.76 in assay [6]; 0.268 in [7]; 0.074 with Torsin-1A (Homo sapiens) [8]; 0.658 with Torsin-1A (Homo sapiens) [9]; -0.0206 in assay [10]. The z-score in assay [2] was -1.1 (inactive); in assay [3] it was -0.666 (inactive); in [4], -0.133 (inactive); in assay [5], 0.856 (inactive).

Turning to `O=C1O[C@H](c2ccccc2)[C@H](c2ccccc2)N2[C@H]1[C@@H](C(=O)N1CCN(c3ncccn3)CC1)[C@]1(C(=O)Nc3ccccc31)[C@H]2c1ccc(OCCO)cc1`, the composite z-score in [1] was 0.505; in [6], -0.0363; in assay [7] it was 0.0588; with Torsin-1A (Homo sapiens) [8], 1.43; in the assay with Torsin-1A (Homo sapiens) [9] it was 0.36; in assay [10] it was 1.98. The z-score in assay [2] was -5.5 (inactive); in [3], -2.01 (inactive); in assay [4], -0.528 (inactive); in assay [5] it was -0.222 (inactive).

Consider `COc1cc(CO)ccc1OC(C)=O`, for which the composite z-score in assay [1] is 0.226; in assay [6], 0.683; in assay [7], -0.308; with Torsin-1A (Homo sapiens) [8], 0.867; with Torsin-1A (Homo sapiens) [9], 0.388; in assay [10], 1.05. Also, the z-score in assay [2] is -2.07 (inactive); in assay [3] it was -0.433 (inactive); in [4], 0.0918 (inactive); in assay [5], -0.874 (inactive).

`CN(C)CCCCCCNC(=O)[C@H]1C[C@H]2C(=O)N[C@@H](CCCCN)C(=O)N2[C@H]1c1ccc(O)cc1`: the composite z-score in assay [1] worked out at 1.79; in assay [6], 2.68; in [7], 1.39; with Torsin-1A (Homo sapiens) [8], 3.35; with Torsin-1A (Homo sapiens) [9], 3.24; in assay [10], 2.05. In addition, the z-score was 0.253 (inactive) in assay [2], -0.26 (inactive) in assay [3], 0.0124 (inactive) in assay [4] and 0.737 (inactive) in assay [5].

For the origin of these results see PubChem BioAssay.
